Active and inactive are the calls of the source.

We go through 36 molecules from PubChem BioAssay.

One assay deals with Torsin-1A-interacting protein 2 (Homo sapiens) (UniProt Q8NFQ8). Nature of the assay: LULL1 binders on small-molecule microarray, primary screen, cell lysate, human LULL1 lysate, 635/667 nm fluorescence (AID 1092).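 Also: probe is lysate of COS7 cells overexpressing human LULL1; score merges per-feature 667 nm fluorescence with signal-to-noise.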 The settings on record: hLULL1 lysate binding, 635 nm fluorescence, higher = more signal.
Sequence of Torsin-1A-interacting protein 2 (Homo sapiens) (Q8NFQ8 whole entry, looked up): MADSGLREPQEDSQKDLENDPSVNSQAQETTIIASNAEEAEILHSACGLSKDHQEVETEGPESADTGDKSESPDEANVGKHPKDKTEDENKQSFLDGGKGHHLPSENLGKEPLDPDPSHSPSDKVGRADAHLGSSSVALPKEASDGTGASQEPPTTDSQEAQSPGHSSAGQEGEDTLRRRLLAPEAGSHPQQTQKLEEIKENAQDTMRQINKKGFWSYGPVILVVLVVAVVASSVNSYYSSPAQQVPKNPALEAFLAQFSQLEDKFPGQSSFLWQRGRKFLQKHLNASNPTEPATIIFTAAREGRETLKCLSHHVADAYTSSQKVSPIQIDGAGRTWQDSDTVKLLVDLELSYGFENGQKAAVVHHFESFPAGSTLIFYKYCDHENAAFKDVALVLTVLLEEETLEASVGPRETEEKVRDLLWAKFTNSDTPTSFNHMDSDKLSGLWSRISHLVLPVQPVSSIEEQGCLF
Regarding `CCCCC=C[C@@H](NC(=O)OCc1ccccc1Cl)c1ccccc1`, the composite z-score turned out to be 2.9.
`COc1cc(C(O)C2C=CC3C(=O)N(C)C(=O)C3N2Nc2ccccc2)cc(OC)c1OC` (stereo not drawn): the composite z-score was found to be 3.62.
Consider `C=CC[C@H](OC(=O)Nc1ccc(SC)cc1)c1ccc(O)c2ccccc12`, for which the composite z-score came out at 2.8.
Same read-out and setting: the figure for `[N-]=[N+]=Nc1ccccc1C[C@@]1(C(=O)N2CCOCC2)N=C(c2ccc(OCCCO)cc2)O[C@@H]1c1ccccc1` is 3.38; for `COc1ccc(C(=O)Nc2ccc(CN3C(=O)[C@]4(O[C@H](CC(=O)N5Cc6ccccc6C[C@H]5CO)[C@@H]([Si](C)(C)c5ccc(OC)cc5)[C@@H]4C)c4ccccc43)cc2)cc1` it is 1.77; for `C=CCNC(=O)[C@@H]1[C@H]2C(=O)O[C@H](c3ccccc3)[C@H](c3ccccc3)N2[C@H](c2ccc(O)cc2)[C@@]12C(=O)N(C(=O)OCCOC)c1ccc(C#CC3=CCCCC3)cc12` it is 2.25.
Still for that read-out and setting: for `C=CCOC(=O)[C@@]1(Cc2ccccc2)C[C@H]2CO[C@H](c3ccc(OC)cc3)N2C1=O` the value was 0.317.

System in the next assay: not listed separately
Description: E. coli growth modulation, two-sided OD650, primary screen, E. coli filamentation project, strain DRC41, 24 h (AID 1093).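 Also: MC1000 strain lacking acrAB efflux and sulA so SOS filamentation is blocked; test concentration not given here.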 Particulars: OD650, 24 h, higher = more signal, called active from +8 up or from −8 down.
With `Cc1ccc(NN2C(C(O)c3c(F)cccc3Cl)C=CC3C(=O)N(C4CCCCC4)C(=O)C32)cc1` (stereo not drawn), the z-score is -0.0346 (inactive).
In the case of `CC(C)N1C(=O)C[C@@](C(=O)O)(c2ccc([N+](=O)[O-])cc2)[C@H]1c1ccc(CO)cc1`, the z-score was 1.27 (inactive).
For the molecule `CCCN1C(=O)[C@@]2(Cc3ccccc31)N=C(c1ccc(OCCCO)cc1)O[C@H]2c1ccccc1`, the z-score is -0.0139 (inactive).
The same measure, in the same setting: the figure for `C=CCN1C(=O)[C@]2(CCS(=O)(=O)c3ccccc3)N=C(c3ccc(OCCCO)cc3)O[C@@H]2c2ccccc21` is 0.624 (inactive); for `C=CC[C@@]1(C(=O)NCCCOC)N=C(c2ccc(OCCCO)cc2)O[C@@H]1c1ccccc1` it is 0.734 (inactive); for `COC(=O)c1c(CC[C@@H](CO)NC(=O)N2CCC[C@H]2Cn2cc(C3(O)CCCCC3)nn2)oc(C(C)=O)c1C(=O)OC` it is -0.889 (inactive).
Turning to `COCC(=C=CC[C@H](O)c1ccc(OCCO)cc1)CCO`, the z-score is 0.399 (inactive).
Take `C=CCNC(=O)[C@@H]1[C@H]2C(=O)O[C@H](c3ccccc3)[C@H](c3ccccc3)N2[C@H](c2ccccc2OCCO)[C@@]12C(=O)N(C(=O)OCCOC)c1ccc(C#CC3(O)CCCCCC3)cc12`: the z-score was 1.41 (inactive).
On to `COc1ccc([Si](C)(C)[C@@H]2[C@@H](CCO)O[C@]3(C(=O)N(Cc4ccccc4)c4ccc(N5C(=O)c6cccc7cccc5c67)cc43)[C@H]2C)cc1`, for which the z-score is 0.89 (inactive).
Same read-out and setting: for `C=CC[C@]1(C(=O)N2CCCCC2)N=C(c2ccc(OCCCO)cc2)O[C@H]1c1ccccc1CN=[N+]=[N-]` the value was 0.937 (inactive).
Consider `COC(=O)C1(CC(C)C)C=C2C(=C(c3ccccc3)C(=O)C2C)CN1` (stereo not drawn), for which the z-score was -0.326 (inactive).
Turning to `COc1ccc(CCNC(=O)[C@@H]2c3ccccc3C(=O)N(C3CCCCC3)[C@H]2c2ccc(CO)cc2)cc1`, the z-score is -1.14 (inactive).
Same read-out and setting: the figure for `CCCCCN1CC=CC23O[C@@H]4C=CCCOC(=O)C4[C@H]2C(=O)N(CCCCCCO)[C@@H]3C1=O` (stereo partly drawn) is 0.313 (inactive); for `CCOC(=O)C[C@H]1[C@H](OC(=O)c2ccc(-c3ccccc3)cc2)[C@@H](NC(=O)CC(C)C)c2cc(OCCCO)ccc2N1C(=O)c1ccc2ccccc2n1` it is -0.0583 (inactive); for `COC(=O)C(CC#Cc1ccc2c(c1)[C@]1(C(=O)N2)[C@H](c2ccc(O)cc2)N2[C@H](c3ccccc3)[C@H](c3ccccc3)OC(=O)[C@H]2[C@@H]1C(=O)NC[C@H](O)c1ccccc1)C(=O)OC` it is -0.968 (inactive).
Consider `COC(=O)[C@]1(CCS(=O)(=O)c2ccccc2)N=C(c2ccc(OCCCO)cc2)O[C@@H]1c1ccccc1N=[N+]=[N-]`, for which the z-score is -1.29 (inactive).
As to `O=C1C2C=CC(C(O)C3CC=CCC3)N(Nc3ccccc3)C2C(=O)N1c1ccccc1` (stereo not drawn), the z-score is -1.6 (inactive).
Still for that read-out and setting: the figure for `CCOC(=O)C[C@H]1[C@H](OC(=O)c2cc3ccccc3oc2=O)[C@@H](NC(=O)c2ccccc2)c2cc(OCCCO)ccc2N1C(=O)c1ccccc1` is -0.12 (inactive); for `COc1ccc([Si](C)(C)[C@H]2[C@H](CC(=O)N3Cc4ccccc4C[C@H]3CO)O[C@@]3(C(=O)N(Cc4ccc(N5CCOC5=O)cc4)c4ccccc43)[C@@H]2C)cc1` it is -0.167 (inactive); for `CC1CC/C=C\[C@H]2OC34C=CCN(C(C)C)C(=O)[C@H]3N(CCO)C(=O)[C@@H]4C2C(=O)O1` (stereo partly drawn) it is 1.48 (inactive).
Same read-out and setting: for `COCCCNC(=O)[C@@H]1c2ccccc2C(=O)N(C(C)C)[C@H]1c1ccc(CO)cc1` the value was -0.214 (inactive); for `COc1cccc(C)c1NC(=O)O[C@H]1[C@H](OC(=O)Nc2ccccc2-c2ccccc2)[C@H](OC(=O)Nc2ccccc2-c2ccccc2)[C@@H](OC)O[C@@H]1CO`, 0.0918 (inactive).
As to `CC(C)c1ccc(NN2C(C(O)c3ccc(F)cc3)C=CC3C(=O)N(c4ccccc4)C(=O)C32)cc1` (stereo not drawn), the z-score is -1.01 (inactive).
On to `C#CCN(Cc1ccccc1Br)[C@H](/C=C/c1ccccc1)[C@@H](O)Cc1ccccc1`, for which the z-score is 1.44 (inactive).
Turning to `[N-]=[N+]=Nc1ccccc1C[C@]1(C(=O)NCC(O)CO)COC(c2ccc(OCCCO)cc2)=N1` (stereo partly drawn), the z-score is 1.05 (inactive).
As for `O=C1O[C@@H](c2ccccc2)[C@@H](c2ccccc2)N2[C@@H](c3ccc(OCCO)cc3)[C@]3(C(=O)Nc4ccc(C#CC5=CCCCC5)cc43)[C@@H](C(=O)NC[C@H](O)c3ccccc3)[C@H]12`, the z-score is -0.749 (inactive).
`CCCC=C(CCC)[C@@H](NS(=O)(=O)c1ccc(C(F)(F)F)cc1)c1ccccc1`: the z-score is -1.74 (inactive).
Same read-out and setting: the figure for `CCCCCCCCCC(O)C1C=CC2C(=O)N(c3ccccc3)C(=O)C2N1Nc1cc(OC)c(OC)c(OC)c1` (stereo not drawn) is -3.91 (inactive); for `O=C(c1ccccc1)N1C(=O)[C@]2(Cc3ccccc31)N=C(c1ccc(OCCCO)cc1)O[C@@H]2c1ccccc1` it is 0.0249 (inactive); for `CCCCC=C[C@@H](NC(=O)OCc1ccccc1Cl)c1ccccc1` it is -1.48 (inactive).
Take `COc1cc(C(O)C2C=CC3C(=O)N(C)C(=O)C3N2Nc2ccccc2)cc(OC)c1OC` (stereo not drawn): the z-score is 0.238 (inactive).
Still for that read-out and setting: the figure for `C=CC[C@H](OC(=O)Nc1ccc(SC)cc1)c1ccc(O)c2ccccc12` is 1.42 (inactive); for `[N-]=[N+]=Nc1ccccc1C[C@@]1(C(=O)N2CCOCC2)N=C(c2ccc(OCCCO)cc2)O[C@@H]1c1ccccc1` it is 0.568 (inactive).
`COc1ccc(C(=O)Nc2ccc(CN3C(=O)[C@]4(O[C@H](CC(=O)N5Cc6ccccc6C[C@H]5CO)[C@@H]([Si](C)(C)c5ccc(OC)cc5)[C@@H]4C)c4ccccc43)cc2)cc1`: the z-score was 0.315 (inactive).
On the same count and under the same terms, the figure for `C=CCNC(=O)[C@@H]1[C@H]2C(=O)O[C@H](c3ccccc3)[C@H](c3ccccc3)N2[C@H](c2ccc(O)cc2)[C@@]12C(=O)N(C(=O)OCCOC)c1ccc(C#CC3=CCCCC3)cc12` is -0.633 (inactive).
In the case of `C=CCOC(=O)[C@@]1(Cc2ccccc2)C[C@H]2CO[C@H](c3ccc(OC)cc3)N2C1=O`, the z-score was 0.1 (inactive).
